According to PMC5540273 (PLoS ONE, 2017):

How the values were obtained:
Details in all cases: concentration: 1 μM, replicates: in singlicate; n = 1
[1] = test system: CHEK2
[2] = test system: CIT
[3] = test system: CLK1
[4] = test system: CLK2
[5] = test system: CLK3
[6] = test system: CLK4
[7] = test system: CSF1R-autoinhibited
[8] = test system: CSF1R
[9] = test system: CSK
[10] = test system: CSNK1A1L
[11] = test system: CSNK1A1
[12] = test system: CSNK1D
[13] = test system: CSNK1E
[14] = test system: CSNK1G1
[15] = test system: CSNK1G2
[16] = test system: CSNK1G3
[17] = test system: CSNK2A1
[18] = test system: CSNK2A2
[19] = test system: T1, CTK
T1 construct: gene MATK

[20] = test system: DAPK1
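Note: KINOMEscan kinase panel screen.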

Row | SMILES | %Inh [1] | %Inh [2] | %Inh [3] | %Inh [4] | %Inh [5] | %Inh [6] | %Inh [7] | %Inh [8] | %Inh [9] | %Inh [10] | %Inh [11] | %Inh [12] | %Inh [13] | %Inh [14] | %Inh [15] | %Inh [16] | %Inh [17] | %Inh [18] | %Inh [19] | %Inh [20]
1 | Cc1cc(N2Cc3ccccc3C2)nc(Nc2ccc(S(=O)(=O)N3CCOCC3)cc2)n1.Cl [GSK1669917] | 0% | 0% | 9% | 0% | 1% | 11% | 0% | 4% | 0% | 0% | 0% | 0% | 4% | 0% | 0% | 19% | 2% | 7% | 0% | 0%
2 | Cc1cccc(-c2nc(-c3ccc(S(C)(=O)=O)cc3)sc2-c2ccnc(NCCc3ccccc3)c2)c1 | 0% | 0% | 8% | 2% | 12% | 1% | 1% | 72% | 2% | 0% | 0% | 1% | 8% | 5% | 1% | 0% | 0% | 28% | 0% | 0%
3 | Cl.Oc1ccc(-c2nc(-c3ccccc3)[nH]c2-c2ccncc2)cc1 [SB-428218] | 0% | 0% | 0% | 6% | 0% | 0% | 55% | 10% | 0% | 11% | 0% | 37% | 28% | 18% | 0% | 0% | 0% | 0% | 0% | 3%
4 | Cc1cccc(-c2nc(Nc3ccncc3)c3ccccc3n2)n1 [GW855857] | 0% | 91.1% | 10% | 8% | 31% | 0% | 0% | 0% | 4% | 10% | 46% | 73% | 77% | 0% | 20% | 12% | 0% | 0% | 0% | 0%
5 | O=C(Nc1n[nH]c2cc(-c3cccc(F)c3F)ccc12)C1CC1 [SB-733894] | 0% | 6% | 0% | 13% | 0% | 0% | 0% | 7% | 0% | 0% | 16% | 17% | 0% | 0% | 4% | 0% | 0% | 29% | 56% | 20%
6 | COc1ccc(Nc2nccc(NCCNC(=O)Nc3ccccc3F)n2)cc1 [GSK1379901] | 0% | 0% | 32% | 0% | 100% | 29% | 0% | 11% | 3% | 0% | 0% | 7% | 99.4% | 7% | 0% | 25% | 0% | 2% | 0% | 0%
7 | Nc1nc(-c2nccs2)c(-c2ccnc3ccccc23)s1 [GW693542] | 0% | 44% | 22% | 0% | 0% | 16% | 0% | 0% | 9% | 23% | 40% | 58% | 41% | 9% | 0% | 24% | 0% | 2% | 0% | 0%
8 | COc1cc2nccc(Nc3ccc(NC(=O)c4ccc(C)cc4)c(O)c3)c2cc1OC.Cl [GW440132] | 11% | 11% | 37% | 0% | 87% | 14% | 15% | 18% | 0% | 9% | 0% | 2% | 45% | 0% | 0% | 30% | 0% | 0% | 0% | 0%
9 | O=C(Nc1n[nH]c2nc(-c3nccs3)c(Br)cc12)C1CCCC1 [SB-742609] | 0% | 36% | 22% | 0% | 4% | 0% | 0% | 3% | 0% | 6% | 25% | 42% | 11% | 0% | 0% | 22% | 0% | 0% | 0% | 0%
10 | Cc1c(O)cccc1Nc1ccnc2ccc(C(F)(F)F)cc12.Cl [GW466413] | 0% | 42% | 22% | 14% | 0% | 38% | 0% | 0% | 0% | 3% | 0% | 0% | 22% | 0% | 0% | 0% | 0% | 0% | 0% | 0%
